Screens as filed in PubChem.
Sampled rows, rich in hits. Any-hit rate of the full collection: about 2.3%.
TPT1 inh: C. albicans TPT1 enzyme inhibition; recombinant caTPT1, FP RNA substrate dephosphorylation; inhibition, % at 5 µM; 300,000 compounds, 0.81% hits;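 active = inhibition above the mean of all tested compounds plus 3 SD, set per screening campaign, cut at about 24% in these data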
Rpn11 block: blocks the human proteasome subunit Rpn11 | O00487 | human 26S proteasome, Ub4-pepOG fluorescence polarization; 20S core pre-blocked with epoxomicin | inhibition, % at 20 µM | 360,000 compounds, 0.59% hits | AID 588493;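 active = inhibition at 20 µM, scaled to each plate's controls, above about 33%, limit read from the data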
Target sequence (O00487 whole entry, looked up): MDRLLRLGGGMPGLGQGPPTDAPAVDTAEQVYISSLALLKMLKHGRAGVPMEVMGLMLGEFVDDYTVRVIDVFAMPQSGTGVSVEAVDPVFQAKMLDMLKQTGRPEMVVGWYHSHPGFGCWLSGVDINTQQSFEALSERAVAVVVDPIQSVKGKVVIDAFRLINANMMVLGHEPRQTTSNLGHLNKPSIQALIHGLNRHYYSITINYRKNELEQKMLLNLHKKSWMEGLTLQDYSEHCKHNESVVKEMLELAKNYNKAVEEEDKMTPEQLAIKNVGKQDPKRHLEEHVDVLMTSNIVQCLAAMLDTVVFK
Calb FLC: C. albicans growth modulation with fluconazole; C. albicans CaCi-2 (fluconazole-resistant clinical isolate) + fluconazole, Alamar Blue growth, 48 h; 300,000 compounds, 0.57% hits; AID 1979; growth inhibition, % (no concentration beside the values);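 active = growth inhibition above about 58% in most replicates, limit read from the data, passing the limit was not always enough; inconclusive = exactly half the replicates above a set limit; inactive = most replicates below a set limit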;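 also: all wells also contain fluconazole at 8 µg/ml as a sub-toxic cotreatment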
IDE cell inh: inhibits human insulin-degrading enzyme in HEK cells; P14735; FAbetaB cleavage, fluorescence polarization; inhibition, % at 5.59 µM; 320,000 compounds, 0.41% hits; AID 434962;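 active = percent inhibition above the average of all tested compounds plus 3 SD, set per screening campaign, cut at about 16% in these data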;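 also: IDE supplied by intact live HEK cells; FP after avidin binding of uncleaved biotin substrate so inhibition keeps polarization high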
Rin1-Abl PPI inh: blocks binding of human Rin1 to Abl; TR-FRET Rin1/Abl binding, biochemical; inhibition, % at 7.35 µM; 360,000 compounds, 0.4% hits; AID 588664; in the data active = inhibition above about 5%, passing the limit was not always enough
IDE cell activ: IDE (human) activation, cell-based; activation, % at 5.96 µM; HEK cells, FAbeta-B cleavage, fluorescence polarization; 0% vehicle, 100% cell-free pure enzyme wells; 340,000 compounds, 0.073% hits; P14735;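 active = activation above the mean of all tested compounds plus 3 SD, set per screening campaign, cut at about 17% in these data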
caTPT1 confirm: TPT1 (C. albicans) inhibition, confirmation. shares compounds with TPT1 inh. inhibition, % at 5 µM. recombinant caTPT1, fluorescence polarization, RNase T1 coupled. AID 2149. 2,400 compounds, 74% hits;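 active = inhibition above the primary screen limit, the mean inhibition of all tested compounds plus 3 SD, cut at about 25% in these data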
RNase T1 inh: blocks Aspergillus oryzae RNase T1, a TPT1 counter-screen; shares compounds with TPT1 inh; RNase T1 cleavage, fluorescence polarization, 1536-well; inhibition, % at 5 µM; 2,400 compounds, 83% hits; AID 2153;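 active = inhibition above the solvent-only control well mean plus 3 SD, limit set per screening run, cut at about 23% in these data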;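 also: inhibitors block cleavage so intact labeled substrate keeps polarization high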
Target sequence (P00651 whole entry, looked up): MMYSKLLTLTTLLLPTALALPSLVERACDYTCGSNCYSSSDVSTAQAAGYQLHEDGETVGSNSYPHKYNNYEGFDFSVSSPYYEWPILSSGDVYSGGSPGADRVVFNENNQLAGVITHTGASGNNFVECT
A number is an active result; - = inactive; ? = inconclusive; . = not tested or not shown.

SMILES	TPT1 inh	Rpn11 block	Calb FLC	IDE cell inh	Rin1-Abl PPI inh	IDE cell activ	caTPT1 confirm	RNase T1 inh
NNc1nc2c(-c3ccc(Cl)cc3)nnn2c2ccccc12	39	.	-	-	-	-	-	29
COc1cc(-c2cc(-c3ccc(N)cc3)[nH]c(=O)c2C#N)cc(OC)c1OC	103	.	-	-	-	-	103	105
CCOc1ccc(CCN2C(=S)N([C@@H](CC(C)C)CN3CCCC3CN3C(=S)NC[C@@H]3Cc3ccc(O)cc3)C[C@@H]2Cc2ccc(O)cc2)cc1 (some centres not stated)	.	-	.	.	-	-	.	.
COc1cc2cc(/C=C/C(=O)c3ccco3)c(Cl)nc2cc1OC	32.9	.	-	-	-	-	46.6	55.9
COc1nc(N)c(S(=O)(=O)c2ccc(C)cc2)cc1C#N	29	-	-	-	-	-	-	29
CC1=C(C(=O)N2CCOCC2)CC(CC(=O)NC2CCCCC2)C(=O)N1CCCN1CCCC1=O (configuration not stated)	.	-	.	.	-	.	.	.
O=C(CN1CCN(S(=O)(=O)c2cccs2)CC1)N1CCCCC1	.	-	.	.	-	-	.	.
Cc1onc(-c2ccccc2Cl)c1C(=O)N1CCN(c2ccc(F)cc2)CC1	-	-	-	-	-	-	.	.
Oc1c(C=Nc2ccc(Cl)cn2)sc2ccccc12	31	-	-	-	-	-	39	49
O=C(NNC(=O)c1cc(S(=O)(=O)N2CCOCC2)ccc1Cl)c1ccc(F)cc1	.	-	.	.	-	.	.	.
Cc1ccc(N=Cc2nc(/C=C/c3cccc([N+](=O)[O-])c3)oc2O)cc1	28	-	-	-	-	-	39	51
CCOC(=O)C1C(=O)C=C(c2ccc(C)cc2)CC1c1ccccc1 (configuration not stated)	-	-	-	-	-	-	.	.
Cc1cccc(-n2cnc(C(=O)NNC(=S)Nc3ccc(Cl)cc3)c2)n1	-	-	?	-	-	-	.	.
CCc1cccc(OCCCn2ccnc2)c1	36	-	-	-	-	-	-	-
CN(C)/C=C/C(=O)/C=C/c1cn(-c2ncc(C(F)(F)F)cc2Cl)c2ccccc12	32	-	-	-	-	-	-	-
O=c1/c(=C/c2ccccn2)sc2nc3ccccc3n12	-	-	-	-	-	-	.	.
N#Cc1c(N)n(CCNC(=O)c2cccs2)c2nc3ccccc3nc12	63	-	-	-	-	-	45	59
Cn1c(-c2c(N)n(-c3ccccc3)c3nc4ccccc4nc23)nc2ccccc21	40	-	-	-	-	-	43	52
CSc1ccc(/C=C2\C(=N)N3N=C(CC(=O)N4CCOCC4)SC3=NC2=O)cc1	-	-	-	-	-	-	.	.
COc1ccccc1Nc1nc(Cl)c(C=O)s1	45.0	.	-	-	-	-	70.3	83.0
CN1CCc2c(sc(/N=C/c3cccs3)c2C(N)=O)C1	39.3	-	-	-	-	-	43.0	56.1
Cc1ccc(-c2cc(C(F)F)n3ncc(C(=O)Nc4c(C)nn(Cc5c(Cl)cccc5Cl)c4C)c3n2)cc1	-	-	-	-	-	-	.	.
N#Cc1c(NC(=O)/C=C/C(=O)O)sc2c1CCN(Cc1ccccc1)C2	122.3	.	-	-	-	-	60.6	71.7
COc1cccc(-n2c(O)c(C=NCc3ccccn3)c3ccccc3c2=O)c1	-	-	-	-	-	-	.	.
Cc1ccc(S(=O)(=O)N2C[C@]3(O)C[C@@H]4C(=O)N(c5ccccc5)C(=O)[C@@H]4C[C@]3(OC(=O)NC3CCCC3)C2)cc1	.	-	.	.	-	.	.	.
SMILES	TPT1 inh	Rpn11 block	Calb FLC	IDE cell inh	Rin1-Abl PPI inh	IDE cell activ	caTPT1 confirm	RNase T1 inh
CN(C)c1ccc(/C=C/c2ccc3ccccc3n2)cc1	60.1	.	-	-	-	-	60.5	69.7
CC1CCC(NC(=O)c2cc(S(=O)(=O)N(C)C)ccc2N2CCCC2)CC1 (configuration not stated)	-	-	-	-	-	-	.	.
N#C/C(=C\c1ccc(Sc2ccc(Cl)cc2)o1)c1nc2ccccc2[nH]1	52	-	.	-	-	-	51	66
Cc1ccc(C2C(C#N)=C(N)Oc3c2sc2ccccc32)o1 (configuration not stated)	65	.	-	-	.	.	86	96
CCN1CCc2c(sc(NC(=S)NC(=O)c3ccco3)c2C(N)=O)C1	33.5	-	-	-	-	.	32.0	41.6
CCOc1ncccc1C(=O)OCC(=O)NCc1ccc(C(=O)OC)cc1	.	-	.	-	-	-	.	.
C[C@H](CO)N1C[C@H](C)[C@@H](CN(C)CC2CCCCC2)Oc2c(NS(=O)(=O)c3cccs3)cccc2C1=O	.	-	.	-	-	-	.	.
CCOC(=O)CCCCC(=O)c1[nH]c(=O)[nH]c1C[n+]1ccccc1	-	.	-	-	.	.	.	.
COc1ccc(N2CCN(C(=O)c3ccc4c(c3)NC(=O)C(CSCc3cccc(F)c3)N4)CC2)cc1 (configuration not stated)	85	.	-	-	.	.	-	-
N#C/C(=C/C1=C(N2CCOCC2)C(=C/c2ccccc2)/CC1)C(=O)Nc1ccccc1F	.	.	.	.	-	-	.	.
O=C(COc1coc(CN2CCCc3ccccc32)cc1=O)Nc1ccc([N+](=O)[O-])cc1	32	-	-	-	-	-	-	-
O=C(c1ccccc1)N1N=C(c2ccccc2O)CC1c1ccccc1 (configuration not stated)	-	-	-	-	-	-	.	.
CC(=O)c1sc2nc(CSc3nnnn3-c3ccccc3)[nH]c(=O)c2c1C	71	.	?	-	-	-	69	81
Cc1cccc(N2CCN(C(=O)c3ccc4c(c3)c(C)c(C)n4C)CC2C)c1 (configuration not stated)	-	-	-	-	-	-	.	.
CCCC1=[N+](CC(=O)c2ccccc2)CCn2cccc21	86	-	-	-	-	-	-	-
Cc1ccc(C)c(N2CCN(S(=O)(=O)c3cc4c(cc3C)NC(=O)CO4)CC2)c1	-	-	-	-	-	-	.	.
COc1ccc(NC(=O)CSc2ccc3nnc(CCNC(=O)c4ccccc4)n3n2)cc1	41	-	-	-	-	-	-	-
Cc1ccc(NC(=O)COc2ccc3c(c2)OCO3)c(C)c1	.	-	.	-	-	-	.	.
O=C1/C(=C/C=C/c2ccco2)SC(=S)N1c1ccc(O)cc1	27.6	94.6	-	-	5.7	-	49.7	56.5
O=C(NC1CC2CCCC(C1)N2C(=S)Nc1ccccc1)C1CC1 (configuration not stated)	-	-	-	-	-	-	.	.
Oc1c(/C=N/c2ccccn2)sc2ccccc12	45	-	-	-	-	-	57	67
CCCC1=[N+](CC(C)=O)CCn2c(C)ccc21	-	-	-	-	-	-	.	.
COc1ccc(NC(=O)COC(=O)CN2C(=O)C3CCCCC3C2=O)cc1OC (configuration not stated)	.	-	.	-	-	-	.	.
